Bioassay records from PubChem BioAssay.
AHR activator – activates the human aryl hydrocarbon receptor; P35869; AHR-responsive luciferase reporter cells, luminescence; activation, % at 5 µM; actives 2.5% (n = 320,000); AID 2796; in the data active = activation above about 47%;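 note: 0% = vehicle wells and 100% = reference agonist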
esBAF inh – SWI/SNF esBAF complex inhibition | mouse ES cells, Bmi1-luciferase knock-in reporter, 24 h; 100% = twice the neutral-well signal | reporter increase, % at 12.5 µM | actives 2% (n = 350,000); in the data active = activation above about 40%; inconclusive = no clear call, values can overlap the other calls;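 note: 0% = median of the plate's neutral control wells and 100% = double that signal; a rise in the Bmi1 reporter signal indicates esBAF inhibition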
FXN GAA850 act – increases GAA850 frataxin promoter reporter activity | HEK293 lucGAA850 FXN promoter luciferase reporter, 24 h; percent of 10 µM SAHA response | activation, % at 6 µM | actives 0.56% (n = 360,000);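 active = activation above the average of all compounds screened plus 3 SD, cutoff fixed separately per campaign, cut at about 7.5% in these data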;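 note: 0% = DMSO wells and 100% = 10 µM SAHA wells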
MITF act – increases MITF-driven TRPM1 promoter luciferase signal. SK-MEL-5 TRPM1-promoter luciferase, 24 h; % of positive control, neutral wells = 0. AID 588334. actives 0.75% (n = 300,000). activation, % at 12.5 µM;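 active = mean activation of at least 80% with every replicate also reaching 80%; inconclusive = mean reaches 80% but some replicate falls short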;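 note: 0% = neutral control wells and 100% = parthenolide positive control wells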
Wnt bcat act – activates Wnt/beta-catenin signaling in a reporter cell assay; activator, plate reader; activation, % at 9.35 µM; actives 1.2% (n = 300,000); AID 743398; in the data active = activation above about 30%, passing the limit was not always enough; inconclusive = no clear call, values can overlap the other calls;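 note: 0% = neutral control wells and 100% = positive control wells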
GAA30 FXN cntr – GAA30 FXN promoter activation counter-screen. activation, % at 6 µM. shares compounds with FXN GAA850 act. HEK293 lucGAA30 FXN promoter luciferase, 24 h; DMSO = 0%, 5 µM ipriflavone = 100%. actives 66% (n = 1,900);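 active = mean activation above the mean of solvent-only control wells plus 3 SD, cut at about 22% in these data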;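 note: counterscreen of GAA850 promoter hits where activity marks nonselective or luminescence artifacts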
GAA850 confirm – GAA850 FXN promoter activation confirmation; shares compounds with FXN GAA850 act; HEK293 lucGAA850 FXN promoter luciferase reporter, 24 h; 100% = activation by SAHA; activation, % at 6 µM; actives 86% (n = 1,900); AID 588351;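 active = mean activation above a set limit taken from the primary screen, cut at about 8% in these data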;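 note: 0% = DMSO wells and 100% = 10 µM SAHA wells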
Numbers without * were called inactive; ? = inconclusive; · = no result given. Most compounds without a hit are left out; they make up all but 4.2% or so of the library.

SMILES	AHR activator	esBAF inh	FXN GAA850 act	MITF act	Wnt bcat act	GAA30 FXN cntr	GAA850 confirm
COCCNC(=O)C[C@@H]1CC[C@@H]2[C@H](COC[C@@H](O)CN2Cc2cccc(-c3ccncc3)c2)O1	·	-13	·	·	·	·	·
CS(=O)(=O)c1ccc(S(=O)CC(=O)OCc2ccccc2)c([N+](=O)[O-])c1 (stereo unspecified)	·	·	95*	-82	-7	-91	-17
O=C(Cn1c(=O)oc2cc(S(=O)(=O)N3CCCCCC3)ccc21)NC1CCCCCCC1	-2	7	16*	·	-1	19	16*
Cc1oc(=O)c(NC(=O)c2ccc(Cl)cc2)cc1C(=O)c1ccccc1	1	-2	12*	·	3	7	8.9*
C[C@H](Cc1ccccc1)Nc1ncnc2c1ncn2[C@@H]1O[C@H](CO)[C@@H](O)[C@H]1O	2	9	7	5	7	·	·
Cc1ccc(CN(C)C[C@H]2OCc3cn(nn3)CCCC(=O)N([C@@H](C)CO)C[C@@H]2C)cc1	·	1	·	·	·	·	·
O=C(Nc1cccc(C(F)(F)F)c1)C(=O)N1CCCCC1	2	23	8.1*	27	6	53*	21*
COC(=O)Nc1ccc(OCc2ccccc2)cc1	-1	?	10.0*	54	16	89*	32*
CC(C)(C)c1ccc(/C=C/C(=O)Nc2nncs2)cc1	15	26	7.6*	89*	26	108*	39*
Cn1c(=O)oc2cc(S(=O)(=O)N3CCC(C(=O)NCc4ccccc4)CC3)ccc21	-2	3	2	·	1	·	·
Nc1nc(Cl)nc2c1ncn2[C@@H]1O[C@H](CO)[C@@H](O)[C@H]1O	1	2	4	-6	-1	·	·
CO[C@@H]1CN(C)C(=O)c2ccc(NS(=O)(=O)c3ccc(Cl)cc3)cc2OC[C@H](C)N(C(=O)NC(C)C)C[C@@H]1C	·	2	·	·	·	·	·
Cc1noc(C)c1NC(=O)Nc1ccc2c(c1)CC(=O)N([C@H](C)CO)C[C@H](C)[C@@H](CN(C)S(=O)(=O)c1cn(C)cn1)O2	·	-6	·	·	·	·	·
COc1ccc(OC)c(/C=N/N(C)c2ccccc2)c1	-3	73*	7.9*	96*	·	127*	43*
C[C@@H]1CN([C@H](C)CO)C(=O)c2c(c3ccccc3n2C)-c2ccccc2CO[C@@H]1CN(C)C(=O)N[C@H](C)c1ccccc1	·	-9	·	·	·	·	·
COc1ccc2nc3oc(C(=O)N4CC(C)CC(C)C4)cc3cc2c1 (stereo unspecified)	7	24	2	38	·	·	·
COc1ccc(/C=C/S(=O)(=O)NCc2ccccc2)cc1OC	-1	-2	7.8*	3	0	20	8.2*
CCc1ccc(C(=O)NC(CC(C)C)C(=O)O)cc1 (stereo unspecified)	-1	0	20*	3	·	20	6
O=C(CS(=O)c1ccc(C(F)(F)F)cc1[N+](=O)[O-])Oc1ccccc1 (stereo unspecified)	26	·	7	-87	25	·	·
Nc1nc2ccccc2cc1-c1cccs1	7	?	7.8*	90*	20	90*	34*
Clc1ccccc1OCCn1cnc2ccccc21	-7	51*	9.2*	60	·	41*	24*
O=C(Nc1ccccc1F)c1coc(=O)c(Br)c1	-2	·	2	26	4	·	·
O=C(Cc1ccccc1)Nc1ccc(NC(=O)c2ccco2)cc1	-6	27	7.9*	48	3	48*	22*
CCCNC(=O)Cn1c(=O)oc2cc(S(=O)(=O)N3CCCC3)ccc21	0	-12	0	·	-4	·	·
COc1ccc(CN(C)C[C@H]2Oc3c(NS(=O)(=O)c4c(C)noc4C)cccc3C(=O)N([C@H](C)CO)C[C@H]2C)cc1	·	-3	·	·	·	·	·
SMILES	AHR activator	esBAF inh	FXN GAA850 act	MITF act	Wnt bcat act	GAA30 FXN cntr	GAA850 confirm
CCc1nc2ccc(C(=O)NCCOc3ccc(OC)cc3)cn2c1N(CC)Cc1cccc(Br)c1	·	-1	-3	·	-8	·	·
CC(NC(=O)c1cc(S(=O)(=O)N(C)C)ccc1N1CCCC1)C1CC2CCC1C2 (stereo unspecified)	0	·	11*	-5	-4	31*	13*
CCN(CC)c1ccc(C2=NNC(=O)CC2C)cc1[N+](=O)[O-] (stereo unspecified)	7	8	6	-30	-18	·	·
Cc1ccc(S(=O)(=O)N(C)C[C@H]2OCCCC[C@@H](C)Oc3ccc(NS(=O)(=O)c4c(C)noc4C)cc3C(=O)N([C@@H](C)CO)C[C@@H]2C)cc1	·	2	·	·	·	·	·
CC1CC(=O)NN=C1c1ccc(N(C)C)c([N+](=O)[O-])c1 (stereo unspecified)	-1	5	7.8*	-9	·	26*	22*
COc1ccc(CN(C)C[C@@H]2OCCCC[C@H](C)Oc3ccc(NC(=O)Nc4ccc(C(F)(F)F)cc4)cc3C(=O)N([C@H](C)CO)C[C@H]2C)cc1	·	7	·	·	·	·	·
O=C(COc1ccccc1)Nc1ccc(NC(=O)c2ccco2)cc1	2	·	1	2	-2	·	·
Cc1ccc(Cl)cc1N1CCN(C(=O)C2CCN(c3nnc(-n4cccc4)s3)CC2)CC1	1	4	8.2*	-15	-3	2	3
COc1ccc(/C=C/C(=O)O)cc1S(=O)(=O)NCc1ccccc1	1	·	2	3	2	·	·
C[C@@H]1CN([C@@H](C)CO)C(=O)c2cc(NS(=O)(=O)c3ccc(Cl)cc3)ccc2O[C@@H](C)CCCCO[C@H]1CN(C)CC1CC1	·	-2	·	·	·	·	·
COc1ccc(/C(C)=N/Nc2ccc(C(=O)O)cc2)cc1OC	11	·	8.5*	16	·	93*	32*
C[C@@H]1CN([C@@H](C)CO)C(=O)c2cc(NC(=O)c3ccncc3)ccc2O[C@@H](C)CCCCO[C@@H]1CN(C)C(=O)NC1CCCCC1	·	-3	·	·	·	·	·
COC(=O)/C(=C1/Oc2cc(C)oc(=O)c2S1)C(F)(F)F	-2	-35	13*	-90	-11	17	24*
CC(C)NC(=O)N1C[C@@H]2[C@H](c3ccccc31)[C@H](CO)N2C(=O)c1ccc(F)cc1	·	-5	·	·	·	·	·
CC(Cc1ccccc1)Nc1ncnc2c1ncn2C1OC(CO)C(O)C1O (stereo unspecified)	-3	14	8.7*	30	3	55*	25*
C/C=C/c1ccc2c(c1)O[C@H](CN(C)C(=O)C1CCOCC1)[C@H](C)CN([C@H](C)CO)S2(=O)=O	·	0	·	·	·	·	·
CCCn1cnc2c(cnn2-c2ccc(F)cc2)c1=O	0	52*	10.0*	38	·	59*	18*
